Assay outcomes deposited in PubChem BioAssay by several laboratories.
Hits are enriched below; roughly 3.9% of the tested compounds scored in any of these assays.
aSyn UTR inh = MLPCN primary screen, SNCA 5' untranslated region; alpha-synuclein 5'UTR reporter, inhibitor activity; hit rate 0.82% among 300,000; inhibition, % (tested at 7.5 µM); in the data active = inhibition above about 60%; inconclusive = no clear call, values can overlap the other calls;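 note: H4 neuroglioblastoma cells stably carrying SNCA 5'UTR luciferase fusion; 0% = DMSO wells and 100% = positive control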
HIF-2a inh = HIF-2a reporter inhibitors, primary screen, luminescence, 786-0 RCC cells | hit rate 0.72% among 360,000 | inhibition, % at 18.8 µM | 786-0 RCC cells HIF-2a reporter, luciferase luminescence, overnight | AID 624352, 2012;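 active = inhibition of the luminescence signal of 40% or more relative to plate controls, in a single-dose primary screen at 18.75 µM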
TROY signal inh = inhibitors of TROY-driven NF-kB signaling, primary screen, Q293 LMP1-TROYcd cells, NF-kB luciferase, uHTS; Q293 LMP1-TROYcd NF-kB luciferase reporter, 4 h; hit rate 0.98% among 360,000; inhibition, % at 10 µM; AID 1347056, 2019;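 active = compounds whose plate-normalised and pattern-corrected inhibition of the luciferase reporter signal at the single screening dose is 50% or more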
TWEAK-Fn14 inh = inhibitors of TWEAK-Fn14 signaling, primary screen, luciferase reporter cells, uHTS; TWEAK-stimulated Fn14 reporter cells, luciferase luminescence, 8 h; inhibition, % at 10 µM; hit rate 2% among 360,000; in the data active = inhibition above about 50%
TRAIL sens C8 = viability loss with TRAIL in NB7+C8 cells, primary screen, TRAIL sensitizer project, cell-based, ATPlite luminescence; inhibition (viability loss, TRAIL sensitization), % at 10 µM; hit rate 1% among 360,000; AID 624354, 2012;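 active = compounds causing at least 50% loss of cell viability in the single-dose screen, relative to plate controls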
HSP90 inh = HSP90 inhibitors, primary screen, cell lysate, luminescence | Heat shock protein HSP 90 (rabbit reticulocyte lysate; luciferase refolding) | Rabbit reticulocyte lysate, luciferase refolding luminescence, 3 h | inhibition, % at 5.6 µM | hit rate 0.91% among 290,000;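 active = inhibition above the screen-wide mean plus 3 SD, computed separately per campaign, cut at about 16% in these data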;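 note: 0% = DMSO wells and 100% = 60 µM geldanamycin wells; inhibitors lower the luminescence because luciferase stays unfolded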
* = called active by the depositor; u = inconclusive; x = not tested or not shown.

SMILES | aSyn UTR inh | HIF-2a inh | TROY signal inh | TWEAK-Fn14 inh | TRAIL sens C8 | HSP90 inh
Cc1ccc(C(=O)Oc2ccc(-c3nccc(-c4ccccn4)n3)cc2)cc1 | -144.0 | -191.9 | -17.1 | -27.8 | 5.8 | -3.1
COc1ccc(-n2[nH]c(C)cc2=O)cc1 | -19.9 | 7.7 | 16.5 | -1.6 | -33.4 | 16.7*
CC1(C(=O)NS(=O)(=O)c2ccccc2Cl)CCN1C(=O)c1ccco1 (stereo not drawn) | x | 9.6 | 1.0 | 8.6 | -0.1 | x
COCCN(C(=O)COC(=O)c1c(C)nn(-c2ccccc2)c1C)c1c(N)n(Cc2ccccc2)c(=O)[nH]c1=O | x | 20.8 | 7.5 | -6.7 | 10.0 | x
CCN1CCN(Cc2ccc(NC(=O)c3cc(NC(=O)c4ccc5n[nH]nc5c4)cc(OC)c3)cc2C(F)(F)F)CC1 | 21.8 | -2.1 | 3.5 | 7.6 | 6.7 | x
O=C1c2ccc(Cl)cc2S(=O)(=O)c2cccc(C(=O)N3CCN(c4ccc(Cl)cn4)CC3)c21 | x | 5.4 | 10.5 | -24.4 | 59.0* | x
COc1cccc2cc(C(=O)N3CCc4ccccc43)c(=O)oc12 | -47.4 | 18.4 | 13.5 | 50.4* | -15.2 | 4.5
c1ccc(-c2cc(-c3nc(-c4ccccn4)no3)c3ccccc3n2)cc1 | 1.9 | -16.6 | -4.4 | 22.4 | 8.4 | 2.1
C#CCOCCOCCOCCNc1nc(N2CCN(C(=O)CCCCCCCCCCNC(=O)[C@H]([C@@H](C)CC)n3cc(CCCCCN)nn3)CC2)nc(N2CCN(C(=O)CCCCCCCCCCNC(=O)[C@H]([C@@H](C)CC)n3cc(CCCCN=C(N)N)nn3)CC2)n1 | x | -4.3 | 38.9 | 41.8 | 50.9* | x
Nc1ccc(S(=O)(=O)c2cc(O)c3ccccc3c2O)cc1 | x | -49.6 | 74.1* | 78.6* | -2.7 | x
Cc1ccccc1-c1cc(C(=O)Nc2sc(C(=O)OC(C)C)c(C)c2C#N)c2ccccc2n1 | 26.6 | 2.6 | 58.1* | 62.0* | 45.4 | -0.9
NS(=O)(=O)c1ccc(NCc2c(F)cccc2Cl)cc1 | 0.2 | -43.0 | -47.8 | 5.6 | 1.0 | -1.3
O=C(Nc1nc(-c2ccccn2)cs1)C1CC(=O)N(c2ccc3c(c2)OCCO3)C1 (stereo not drawn) | -39.6 | 21.9 | 19.6 | 69.9* | 5.3 | -2.5
Cc1ccc(OC(F)F)c(NC(=O)Nc2cccc(C(F)(F)F)c2)c1 | 29.6 | -66.6 | 40.3 | 75.3* | -1.0 | 10.2
CCOC(=O)/C(=C\c1ccccc1)NC(=O)c1ccccc1 | -105.1 | -101.2 | -36.7 | -21.7 | 6.0 | -8.1
O=C(CN1CCN(C(=O)c2ccco2)CC1)Nc1ccc2c(c1)OCCO2 | -35.3 | 19.7 | 52.6* | 64.5* | -6.9 | 2.7
O=C(CSc1ncccc1-c1nc2ccccc2[nH]1)NC1CC1 | -11.7 | -30.4 | 55.3* | 52.8* | 10.8 | 0.6
Cc1cc(C(=O)Nc2ccc3c(c2)OCCO3)co1 | -112.9 | -227.8 | -20.2 | 7.4 | 47.6 | 10.1
Cn1cccc1-c1cc(C(=O)N/N=C/c2ccccc2Cl)[nH]n1 | -0.6 | -303.2 | -15.6 | 5.4 | -12.7 | -6.8
COCCSc1nnc(NS(=O)(=O)c2ccccc2)s1 | 21.8 | 4.3 | -1.1 | 12.1 | -6.9 | 0.3
COc1ccc2c(=O)cc(-c3ccccc3)n(C)c2c1 | x | -2.4 | 17.0 | -0.8 | 54.7* | 10.9
COc1ccc(OCCCN(C)Cc2ccccc2)cc1 | 10.6 | 6.0 | -0.4 | 76.2* | 3.8 | -6.9
CC(=O)Nc1nc2cc(N)ccc2s1 | x | -6.2 | 7.2 | -11.2 | 9.7 | x
C[C@H](CO)N1C[C@H](C)[C@@H](CN(C)S(=O)(=O)c2cccc(C#N)c2)OCc2cn(nn2)CCCC1=O | x | 6.4 | -3.9 | 8.3 | -18.5 | x
CCCCn1nnnc1C(C1CC1)N1CCN(C/C=C/c2ccccc2)CC1 (stereo not drawn) | x | -1.2 | -1.3 | -21.1 | -4.4 | x
SMILES | aSyn UTR inh | HIF-2a inh | TROY signal inh | TWEAK-Fn14 inh | TRAIL sens C8 | HSP90 inh
CCOC(=O)N1CCC(=NNC(=O)COc2ccc(C#N)cc2)CC1 | -30.1 | 2.1 | 4.9 | -20.9 | -4.1 | -3.1
C#CCSc1nnc(-c2ccc(OC)cc2)o1 | -266.2 | -114.3 | -41.7 | -8.7 | 92.3* | 2.9
N#CCSc1nc2sc3c(c2c(=O)n1C1CCCCC1)CCCC3 | 44.9 | 18.8 | 38.8 | 58.4* | 13.2 | -0.4
COc1cc(-c2cc(C(=O)Nc3cccc(C(C)=O)c3)c3ccccc3n2)cc(OC)c1OC | -21.1 | -0.6 | 8.8 | 59.6* | 7.3 | 2.2
Cc1cc(Cl)c(S(=O)(=O)N2CCCCCC2)cc1OCC(=O)NC1CCCCC1 | 26.0 | 14.5 | 16.2 | 19.9 | 3.0 | -3.4
CC(Sc1nn(-c2ccc(F)cc2)c(=S)s1)C(=O)c1c(N)n(C)c(=O)n(C)c1=O (stereo not drawn) | -6.7 | -3.5 | 30.5 | 14.8 | -12.5 | x
O=c1[nH]c2ccccc2cc1-c1nnn(-c2ccc(F)cc2)n1 | -102.8 | -161.2 | -37.5 | -40.4 | 61.9* | -3.5
CC(=O)NC(c1ccc(C(C)C)cc1)c1ccc2cccnc2c1O (stereo not drawn) | 66.9* | 11.9 | 14.0 | 13.6 | 24.4 | 8.3
COc1ccc(-c2coc3cc(OC)ccc3c2=O)cc1 | x | -191.8 | -44.5 | -3.8 | 32.1 | x
CCOC(=O)CNC(=O)c1sc(NC(=O)c2ccccc2)nc1C | -6.4 | -47.7 | -14.9 | 8.4 | -1.8 | 12.6
CCOc1ccc(C2NC(=O)NC(C)=C2C(=O)OCc2ccccc2)cc1 (stereo not drawn) | 25.6 | 29.0 | 20.2 | -8.4 | 4.8 | -4.5
Cc1ccc(C=C2C=C(c3ccccc3)OC2=O)cc1 | x | -236.3 | -42.5 | -20.4 | -15.3 | x
CCC(C(=O)N1CCc2ccccc2C1)n1nc(C)n2c(cc3occc32)c1=O (stereo not drawn) | 4.6 | 18.3 | x | 81.3* | 9.5 | 7.5
COc1ccc(C2CC(=O)N(CC(=O)NCC3CCCO3)c3ccccc3S2)cc1 (stereo not drawn) | -23.0 | -7.9 | 52.2* | 46.9 | 1.2 | 5.2
CNC(=O)C1CCC(=O)N1Cc1c[nH]c2ccccc12 (stereo not drawn) | x | 7.8 | 3.0 | -7.5 | -5.7 | x
CCOc1ccc(N(CC(=O)Nc2cccc(C)c2C)S(=O)(=O)c2c(C)[nH]c(=O)[nH]c2=O)cc1 | 2.5 | 15.3 | -21.6 | -8.0 | -1.5 | -2.8
CCOc1ccc(CN2CCN(Cc3ccsc3)C(CCO)C2)cc1CO (stereo not drawn) | 15.5 | 16.1 | 3.6 | 88.5* | -4.6 | -0.8
O=C(NCc1ccccc1F)C1CC(=O)N(Cc2ccco2)C1 (stereo not drawn) | x | 10.8 | 7.9 | 0.0 | 1.5 | x
CC1(C)CC(N=c2cc(-c3ccccc3)oc3ccc(Cl)cc23)CC(C)(C)N1 | 99.4* | -89.0 | -21.8 | -67.4 | 6.2 | 1.0
CCCCCCCCN1C(=O)[C@H](CC(=O)NCc2cccc3ccccc23)C[C@@]2(C(=O)OC)CC(C)(C)CC=C12 | x | 15.1 | x | x | 3.0 | x
O=c1c2c3c(sc2nc2n1N=C(c1cccs1)CS2)CCCC3 | -165.8 | -223.4 | 14.2 | -11.9 | 67.2* | 5.1
O=C(COc1cccc(NC(=O)c2cccc([N+](=O)[O-])c2)c1)c1ccc(Br)cc1 | 23.8 | 1.4 | 38.7 | 71.1* | -2.4 | 4.4
Cc1ccc([N+](=O)[O-])cc1N/C=C/C(=O)c1ccco1 | -138.4 | -171.4 | -27.2 | -49.4 | 29.8 | 0.4
CC(C)c1nnc(NC(=O)CC(=O)Nc2ccccc2C(=O)O)s1 | 58.5 | 28.3 | 27.9 | 82.7* | -14.9 | 4.7
